Test results: PubChem BioAssay AID1224921 (Broad Institute, 2016)
The campaign covered roughly 1,400 compounds. About 350 (25%) were called active. About 2% were inconclusive and are not listed. No rule for the calls is given here. The list is a sample of the results. Measured potencies and affinities stand elsewhere.

experiment: inhibitors of Clostridioides difficile proliferation – 4-point retest, confirmation (AID 1224921); settings: Clostridioides difficile clinical isolate growth, OD600, 24 h, hits give low values; at 30 µM unless noted;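 also: plate controls were DMSO wells for no effect and levofloxacin 16 µg/mL wells for full effect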

Max activity, inactive:
C[C@@H]1CN([C@H](C)CO)S(=O)(=O)c2ccc(C#CCC3CCCC3)cc2O[C@H]1CN(C)C(=O)c1ccccn1 43.5%
CO[C@@H]1CN(C)C(=O)c2ccc(NC(C)=O)cc2OC[C@@H](C)N(Cc2cc(F)ccc2F)C[C@H]1C -9.54% [at 8 µM]
Cc1ccc(-c2ccc3c(c2)O[C@@H](CN(C)Cc2cccnc2)[C@@H](C)CN([C@@H](C)CO)S3(=O)=O)cc1 35.1%
CN(C)C(=O)c1ccc(-c2ccc([C@@H]3[C@@H](CO)N(C(=O)C4CCCCC4)[C@H]3C#N)cc2)cc1 -13.2% [at 0.5 µM]
C[C@H](CO)N1C[C@H](C)[C@H](CN(C)C(=O)Nc2ccc(C(F)(F)F)cc2)OCCCC[C@H](C)Oc2ccc(NS(=O)(=O)c3ccc(Cl)cc3)cc2C1=O 14.5%
C[C@H]1CCCCO[C@@H](CN(C)C(=O)Nc2ccc(C(F)(F)F)cc2)[C@@H](C)CN([C@@H](C)CO)C(=O)c2cc(NS(=O)(=O)c3ccc(Cl)cc3)ccc2O1 12.1%
COc1ccc(NC(=O)Nc2cccc3c2O[C@H](CN(C)C(=O)NC2CCCCC2)[C@@H](C)CN([C@H](C)CO)C3=O)cc1 -16%
CO[C@H]1CN(C)C(=O)c2cc(NS(=O)(=O)c3ccc(Cl)cc3)ccc2OC[C@@H](C)N(C(=O)NC(C)C)C[C@@H]1C 11.8%
C[C@H](O)C#Cc1ccc2c(c1)O[C@@H](CN(C)C(=O)c1ccccc1)[C@@H](C)CN([C@@H](C)CO)S2(=O)=O -12.7%
C[C@H](CO)N1C[C@H](C)[C@@H](CN(C)Cc2ccccn2)Oc2cc(C3=CCCCC3)ccc2S1(=O)=O 33.3%
C[C@@H]1CN([C@@H](C)CO)C(=O)Cc2cc(N(C)C)ccc2O[C@H]1CN(C)Cc1ccccc1 9.89%
CO[C@@H]1CN(C)C(=O)c2cc(NC(=O)NC(C)C)ccc2OC[C@H](C)N(C)C[C@@H]1C -5.88%
CCS(=O)(=O)Nc1ccc2c(c1)OC[C@H](C)NC[C@@H](C)[C@@H](OC)CN(C)C2=O 10.9%
CN(C)C(=O)c1ccc(-c2ccc([C@@H]3[C@@H](C#N)N(C(=O)C4CC4)[C@H]3CO)cc2)cc1 19.6% [at 1.95 µM]
O=C(Nc1cc(F)ccc1F)N[C@H]1CC[C@H](CC(=O)N2CCc3ccccc3C2)O[C@@H]1CO -10.9% [at 8 µM]
C[C@H](CO)N1C[C@H](C)[C@@H](CN(C)Cc2ccc(C(F)(F)F)cc2)OCCCC[C@H](C)Oc2ccc(NC(=O)CCCN(C)C)cc2C1=O 16.3%
C[C@@H]1CN([C@@H](C)CO)C(=O)c2cc(NC(=O)Nc3ccc(C(F)(F)F)cc3)ccc2O[C@@H](C)CCCCO[C@@H]1CN(C)C 6.76% [at 8 µM]
C[C@@H]1CN([C@@H](C)CO)C(=O)c2cc(NC(=O)CCCN(C)C)ccc2O[C@@H](C)CCCCO[C@@H]1CN(C)Cc1ccc(C(F)(F)F)cc1 -16.2% [at 1.95 µM]
C[C@@H]1CN([C@@H](C)CO)C(=O)c2cc(NC(=O)Nc3ccc(C(F)(F)F)cc3)ccc2O[C@@H](C)CCCCO[C@H]1CN(C)C 31.7% [at 8 µM]
CCCN(C)C[C@H]1OCCCC[C@H](C)Oc2ccc(NC(=O)Nc3cccc4ccccc34)cc2C(=O)N([C@@H](C)CO)C[C@H]1C 13.8%
C[C@@H]1CN([C@@H](C)CO)C(=O)c2ccccc2-c2ccccc2CO[C@H]1CN(C)C(=O)CCN(C)C -7.53% [at 0.5 µM]
CO[C@H]1O[C@H](CO)[C@@H](OC(=O)Nc2cccc(F)c2)[C@H](OC(=O)Nc2ccc3c(c2)OCO3)[C@H]1OC(=O)Nc1ccc2c(c1)OCO2 8.7%
C[C@H](CO)N1C[C@H](C)[C@@H](CN(C)CC2CCCCC2)Oc2ccc(NC(=O)Cc3cn(C)c4ccccc34)cc2CC1=O 22.1% [at 1.95 µM]
CCCNC(=O)Nc1ccc2c(c1)C(=O)N(C)C[C@H](OC)[C@H](C)CN(C)[C@@H](C)CO2 -3.68% [at 0.5 µM]
C[C@@H]1CN([C@H](C)CO)C(=O)c2c(c3ccccc3n2C)-c2ccccc2CO[C@@H]1CN(C)C(=O)N[C@H](C)c1ccccc1 9.23% [at 35 µM]
CCCNC(=O)Nc1ccc2c(c1)C(=O)N(C)C[C@@H](OC)[C@@H](C)CN(CC1CCCC1)[C@@H](C)CO2 -4.03% [at 1.95 µM]
O=C(C[C@@H]1CC[C@@H]2[C@H](COC[C@H](O)CN2CC2CCCCC2)O1)NCc1ccc(Cl)cc1 22.4% [at 8 µM]
CO[C@H]1CN(C)C(=O)c2ccc(NC(=O)c3ccc(F)cc3)cc2OC[C@H](C)N(C(=O)CN(C)C)C[C@H]1C -10.1%
O=C(C[C@H]1C[C@H]2c3cc(NC(=O)CC4CC4)ccc3O[C@H]2[C@@H](CO)O1)NCc1cccc(F)c1 -3.04% [at 1.95 µM]
Cc1ccc(-c2ccc3c(c2)O[C@H](CN(C)Cc2ccncc2)[C@H](C)CN([C@H](C)CO)S3(=O)=O)cc1 34.8%
C[C@H](CO)N1C[C@H](C)[C@H](CN(C)Cc2cccc(C(=O)O)c2)OCc2ccccc2-c2c(n(C)c3ccccc23)C1=O -7.45% [at 0.5 µM]
CC1=CC2(CO)C(=O)[C@]3(CO3)[C@H]1[C@H]1[C@]2(C)C=C(CO)C(=O)[C@]12CO2 15.6%
Cc1ccc(F)cc1S(=O)(=O)N[C@@H]1CCN(Cc2ccc(OC(C)C)cc2)C1 34.7% [at 8 µM]
C[C@@H]1CN([C@H](C)CO)C(=O)c2c(c3ccccc3n2C)-c2ccccc2CO[C@H]1CN(C)C(=O)c1ccncc1 18.8%
COc1ccccc1-c1ccc2c(c1)O[C@H](CN(C)C(=O)c1ccccc1)[C@H](C)CN([C@@H](C)CO)S2(=O)=O 42.3%
C[C@H](CO)N1C[C@H](C)[C@@H](CN(C)S(=O)(=O)c2ccsc2)OCc2ccccc2-c2ccccc2C1=O 26.8%
CO[C@@H]1CN(C)C(=O)c2ccc(NS(=O)(=O)CC(F)(F)F)cc2OC[C@@H](C)N(C(=O)NC(C)C)C[C@H]1C 14.6%
Cc1noc(C)c1NC(=O)N(C)C[C@@H]1Oc2ccc(NC(=O)CCCCCC(=O)Nc3ccccc3N)cc2C(=O)N([C@@H](C)CO)C[C@@H]1C -8.05% [at 1.8 µM]
CO[C@H]1CN(C)C(=O)c2cc(NC(=O)NC3CCCCC3)ccc2OC[C@@H](C)N(CCc2ccccc2)C[C@H]1C 25.3%
CC(C)CC#Cc1ccc2c(c1)O[C@H](CN(C)Cc1ccncc1)[C@@H](C)CN([C@H](C)CO)S2(=O)=O 17.5%
C[C@@H]1CN([C@@H](C)CO)C(=O)c2cc(/C=C/c3ccccc3)cnc2O[C@H]1CN(C)C(=O)CN(C)C 18%
COCC#Cc1ccc2c(c1)O[C@@H](CN(C)Cc1ccncc1)[C@@H](C)CN([C@H](C)CO)S2(=O)=O 17.6%
O=C(NCCc1ccccc1)[C@H]1[C@H](CO)[C@H]2Cn3c(cccc3=O)[C@@H]1N2C(=O)C1CC1 -7.04%
C[C@H](CO)N1C[C@H](C)[C@@H](CN(C)Cc2cccnc2)Oc2cc(C#CC3CC3)ccc2S1(=O)=O 21.4%
CCCN1C[C@@H](C)[C@H](OC)CN(C)C(=O)c2cc(NC(=O)c3ccc4c(c3)OCO4)ccc2OC[C@H]1C 14.6% [at 35 µM]
C[C@@H]1CN([C@H](C)CO)C(=O)c2ccccc2-c2ccccc2CO[C@H]1CN(C)C(=O)CCN(C)C -7.05% [at 0.5 µM]
COc1ccc(CN(C)C[C@H]2Oc3ccc(NC(=O)Nc4ccc(C(F)(F)F)cc4)cc3C(=O)N([C@@H](C)CO)C[C@H]2C)cc1 -5.09% [at 0.5 µM]
CO[C@@H]1CN(C)C(=O)c2ccc(NS(=O)(=O)c3ccccc3C)cc2OC[C@H](C)N(S(C)(=O)=O)C[C@H]1C -9.59% [at 8 µM]
CNC[C@@H]1Oc2cc(-c3cccnc3)ccc2S(=O)(=O)N([C@H](C)CO)C[C@H]1C 14.8%
C[C@H]1CN([C@@H](C)CO)C(=O)c2ccccc2-c2ccccc2CO[C@H]1CN(C)S(=O)(=O)c1ccsc1 -19.4%
Cc1ccc(-c2ccc3c(c2)O[C@H](CN(C)Cc2cccnc2)[C@H](C)CN([C@H](C)CO)S3(=O)=O)cc1 17.6%
CCCNC(=O)Nc1ccc2c(c1)C(=O)N(C)C[C@H](OC)[C@@H](C)CN(C)[C@@H](C)CO2 4.84% [at 8 µM]
COCCNC(=O)C[C@@H]1CC[C@H]2[C@@H](COc3ccc(NS(=O)(=O)c4ccc(Cl)cc4)cc3C(=O)N2C)O1 14.3%
CC(C)Cc1ccc(CN2CC[C@@H](NS(=O)(=O)c3ccccc3)C2)cc1 -12% [at 0.5 µM]
CCCNC(=O)Nc1ccc2c(c1)C(=O)N(C)C[C@H](OC)[C@@H](C)CN(C(C)=O)[C@H](C)CO2 -7.56% [at 1.95 µM]
CO[C@H]1CN(C)C(=O)c2ccc(NS(=O)(=O)c3ccc(C)cc3)cc2OC[C@H](C)N(C(=O)NC(C)C)C[C@H]1C -11.4% [at 1.95 µM]
C/C=C/c1ccc2c(c1)O[C@H](CN(C)C(=O)c1ccc(F)cc1)[C@H](C)CN([C@@H](C)CO)S2(=O)=O 18.5%
